# Laboratory results published in publication PMC8384837, “Expanding the binding specificity for RNA recognition by a PUF domain”.
# Residue numbers refer to the chain shown, from its start.
# Key:
# Assay in all cases: yeast three-hybrid, YBZ-1, SC-Leu-His + 0.5 mM 3-AT, 4 days
# Conditions in all cases: tags: N-Gal4 AD-HA kept; label: inside an RPR1-promoter hybrid RNA with tandem MS2 sites; ssRNA
# [1] = biological target: PUM1 PUF domain R5-FHM (Homo sapiens, UniProt Q14671 828-1176, C1007F;R1008H;Q1011M)
# How it was run: (§1)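 Each repeat of the Pumilio-1 PUF domain was randomized at its three base-contacting residues, and these libraries were co-expressed from a centromeric plasmid with matching RNA elements in strain YBZ-1. After four days on SC-Leu (input) or SC-Leu-His + 0.5 mM 3-AT (selection), the repeat regions were PCR-amplified and Illumina-sequenced. The interaction score compares variant frequency between input and selection as a log change, computed in log2 with a pseudocount of 1 for absent variants.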
# [2] = biological target: PUM1 PUF domain R8-HFR (Homo sapiens, UniProt Q14671 828-1176, N1122H;Y1123F;Q1126R)
# How it was run: as §1
# [3] = biological target: PUM1 PUF domain R4-SPT (Homo sapiens, UniProt Q14671 828-1176, N971S;H972P;Q975T)
# How it was run: as §1
# [4] = biological target: T1, PUM1 PUF domain R6-VWR (Homo sapiens, UniProt Q14671 828-1176, N1043V;Y1044W;Q1047R)
# T1 sequence: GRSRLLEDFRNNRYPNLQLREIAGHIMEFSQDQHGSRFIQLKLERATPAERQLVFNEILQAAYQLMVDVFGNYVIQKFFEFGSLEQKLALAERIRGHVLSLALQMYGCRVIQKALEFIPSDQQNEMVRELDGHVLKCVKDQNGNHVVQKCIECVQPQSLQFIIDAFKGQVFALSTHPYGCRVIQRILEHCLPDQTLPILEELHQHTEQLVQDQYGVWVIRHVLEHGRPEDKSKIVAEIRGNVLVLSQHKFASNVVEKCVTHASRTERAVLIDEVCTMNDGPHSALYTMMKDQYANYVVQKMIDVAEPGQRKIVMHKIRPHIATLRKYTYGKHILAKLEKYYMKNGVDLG
# How it was run: as §1
# [5] = biological target: T2, PUM1 PUF domain R6-DWV (Homo sapiens, UniProt Q14671 828-1176, N1043D;Y1044W;Q1047V)
# T2 sequence: T1 sequence with V216D, R220V
# How it was run: as §1
# [6] = biological target: PUM1 PUF domain R3-YFA (Homo sapiens, UniProt Q14671 828-1176, C935Y;R936F;Q939A)
# How it was run: as §1
# [7] = biological target: PUM1 PUF domain R3-YRL (Homo sapiens, UniProt Q14671 828-1176, C935Y;Q939L)
# How it was run: as §1
# [8] = biological target: PUM1 PUF domain R3-RGR (Homo sapiens, UniProt Q14671 828-1176, C935R;R936G;Q939R)
# How it was run: as §1
# [9] = biological target: PUM1 PUF domain R5-NAG (Homo sapiens, UniProt Q14671 828-1176, C1007N;R1008A;Q1011G)
# How it was run: as §1
# [10] = biological target: PUM1 PUF domain R1-FGR (Homo sapiens, UniProt Q14671 828-1176, S863F;R864G;Q867R)
# How it was run: as §1
# Sequence of PUM1 PUF domain R1-FGR (Q14671 828-1176 S863F/R864G/Q867R): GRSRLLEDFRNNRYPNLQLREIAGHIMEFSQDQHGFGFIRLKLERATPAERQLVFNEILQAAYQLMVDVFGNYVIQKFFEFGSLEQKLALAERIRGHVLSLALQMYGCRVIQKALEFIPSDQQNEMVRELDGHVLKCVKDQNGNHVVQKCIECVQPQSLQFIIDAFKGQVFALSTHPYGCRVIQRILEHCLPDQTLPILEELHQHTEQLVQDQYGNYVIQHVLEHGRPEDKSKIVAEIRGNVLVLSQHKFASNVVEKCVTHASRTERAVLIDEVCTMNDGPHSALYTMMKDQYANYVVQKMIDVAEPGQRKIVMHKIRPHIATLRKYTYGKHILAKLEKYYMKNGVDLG
# Sequence of PUM1 PUF domain R3-RGR (Q14671 828-1176 C935R/R936G/Q939R): as the sequence (Q14671 828-1176 S863F/R864G/Q867R) above, with F36S, G37R, R40Q, C108R, R109G, Q112R counted along it
# Sequence of PUM1 PUF domain R5-FHM (Q14671 828-1176 C1007F/R1008H/Q1011M): as the sequence (Q14671 828-1176 S863F/R864G/Q867R) above, with F36S, G37R, R40Q, C180F, R181H, Q184M counted along it
sequence,measurement,setting,value
GGCUAGAACUAGUGGAUCCCCCGGCGCCCGGCGGCUCGAGCCCGGGUAAGUGUGAAUAGUCUGCAUGCCGCCGGGCGCCAUGCCUGCAGGUCGACUCUAGAAAACAUG,binding signal,[1],5.31 log2 enrichment (interaction score)
GGCUAGAACUAGUGGAUCCCCCGGCGCCCGGCGGCUCGAGCCCGGGUAAGCGUAAAUAGUCUGCAUGCCGCCGGGCGCCAUGCCUGCAGGUCGACUCUAGAAAACAUG,binding signal,[2],4.92 log2 enrichment (interaction score)
GGCUAGAACUAGUGGAUCCCCCGGCGCCCGGCGGCUCGAGCCCGGGUAAGUGUACAUAGUCUGCAUGCCGCCGGGCGCCAUGCCUGCAGGUCGACUCUAGAAAACAUG,binding signal,[3],1.24 log2 enrichment (interaction score)
GGCUAGAACUAGUGGAUCCCCCGGCGCCCGGCGGCUCGAGCCCGGGUAAGUGUAAAUAGUCUGCAUGCCGCCGGGCGCCAUGCCUGCAGGUCGACUCUAGAAAACAUG,binding signal,[3],3.95 log2 enrichment (interaction score)
same,binding signal,[4],5.89 log2 enrichment (interaction score)
same,binding signal,[5],2.46 log2 enrichment (interaction score)
same,binding signal,[6],4.33 log2 enrichment (interaction score)
same,binding signal,[7],2.11 log2 enrichment (interaction score)
GGCUAGAACUAGUGGAUCCCCCGGCGCCCGGCGGCUCGAGCCCGGGUAAGUGUAAUUAGUCUGCAUGCCGCCGGGCGCCAUGCCUGCAGGUCGACUCUAGAAAACAUG,binding signal,[8],2.38 log2 enrichment (interaction score)
GGCUAGAACUAGUGGAUCCCCCGGCGCCCGGCGGCUCGAGCCCGGGUAAGUGAAAAUAGUCUGCAUGCCGCCGGGCGCCAUGCCUGCAGGUCGACUCUAGAAAACAUG,binding signal,[4],3.34 log2 enrichment (interaction score)
GGCUAGAACUAGUGGAUCCCCCGGCGCCCGGCGGCUCGAGCCCGGGUAAGUGUUAAUAGUCUGCAUGCCGCCGGGCGCCAUGCCUGCAGGUCGACUCUAGAAAACAUG,binding signal,[9],4.83 log2 enrichment (interaction score)
GGCUAGAACUAGUGGAUCCCCCGGCGCCCGGCGGCUCGAGCCCGGGUAAGUGUAAAUUGUCUGCAUGCCGCCGGGCGCCAUGCCUGCAGGUCGACUCUAGAAAACAUG,binding signal,[10],3.11 log2 enrichment (interaction score)
GGCUAGAACUAGUGGAUCCCCCGGCGCCCGGCGGCUCGAGCCCGGGUAAGUGUAAAUCGUCUGCAUGCCGCCGGGCGCCAUGCCUGCAGGUCGACUCUAGAAAACAUG,binding signal,[10],0.54 log2 enrichment (interaction score)
